Only a selection was taken, and hits are over-represented in it overall.
Pf apPOL inh: Pf-apPOL DNA polymerase inhibition. Recombinant Pf-apPOL, molecular beacon fluorescence, 1.5 h. hit rate 0.25% among 210,000. inhibition, % at 10 µM
mHTT CaM bind: disrupts binding of mutant huntingtin to calmodulin; inhibition, % at 15 µM; P42858; AID 1671202; hit rate 3.6% among 190,000; AlphaScreen His-mHTT/GST-CaM binding, luminescence;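 also: 0% = both proteins with DMSO and 100% = one protein alone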
* marks the source's active call; other numbers are inactive results; x = not tested or not shown. Rule as the data show it: active = inhibition above about 50%; inactive = the rest.

SMILES | Pf apPOL inh | mHTT CaM bind
COc1ccc2c(c1)CN(c1ccccc1I)CO2 | -0.7 | 44.0
COc1cc2c(cc1OC)C(C(=O)NCCN(C)C)C(c1cccs1)N(C)C2=O (configuration not stated) | 1.1 | -3.0
CC[C@@H]1C(c2cccc(Cl)c2)=NN(c2ccccc2)[C@H]1C(=O)N1CCOC1=O | -5.7 | -60.7
CCCN(CCO)Cc1cccc(F)c1 | -4.7 | 0.0
COc1ccc(-c2nc3s/c(=C\c4ccc(OCC(N)=O)cc4)c(=O)n3n2)cc1 | 0.4 | 2.0
COc1cccc(NC(=O)NCCN2CCN=C2C)c1 | -6.3 | x
COc1ccc(CNC(=O)c2cc3n(n2)CCCN(Cc2ccc(C)cc2)C3=O)cc1 | 0.4 | 5.8
Cc1ccc(-c2cn3cc(C(=O)NC(C)c4cccnc4)ccc3n2)cc1C (configuration not stated) | -2.8 | 52.7*
COc1cc(C2Oc3ccc(Cl)cc3C3CC(c4ccco4)=NN32)cc(OC)c1OC (configuration not stated) | -19.8 | 63.0*
Cn1c(=O)n(Cc2ccc(Cl)c(Cl)c2)c2ccccc21 | -5.2 | 77.6*
N#CC1=C(N)n2c(s/c(=C\c3ccc(O)cc3)c2=O)=C(C(N)=O)C1c1ccc(O)cc1 (configuration not stated) | -3.5 | 53.0*
CNC(=O)c1ccsc1NC(=O)c1ccccc1Br | -1.0 | 1.8
CCOC(=O)CCC(=O)Nc1nnc(-c2csc(C)n2)o1 | 2.5 | 61.4*
COc1ccc(/C=C2\Sc3ccccc3C2=O)cc1Br | -6.6 | 13.0
CC1(C)CC(=O)C2=C(C1)NC1=C(C(=O)c3ccccc31)C2c1ccc([N+](=O)[O-])o1 (configuration not stated) | -3.4 | 55.0*
Cc1[nH]c2ccccc2c1C(C[N+](=O)[O-])c1ccc(F)cc1 (configuration not stated) | -5.8 | 54.0*
COC(=O)Oc1c(Cl)cc2oc(=O)sc2c1[N+](=O)[O-] | 9.2 | 81.0*
CCCCCC(=O)N1C[C@@H](O)[C@H](n2cc(C3CC3)nn2)C[C@@H]1c1ccc(OC)cc1 | -3.1 | 25.7
COc1cccc(C2=CC(c3ccc(OC)c(OC)c3)n3nnnc3N2)c1 (configuration not stated) | -5.1 | 22.0
Cc1c(Cc2ccccc2)sc(NC(=O)C(F)(F)F)c1C(N)=O | 1.2 | 16.0
O=C(Nc1cccc(F)c1)C1CC(=O)N(CCc2c[nH]c3ccc(Cl)cc23)C1 (configuration not stated) | 1.5 | 66.0*
O=C(NCc1ccccn1)c1nc(-c2ccc(Cl)cc2)n2c1CCCCC2 | -1.2 | 54.5*
COCCCNC(=O)CN1C(=O)/C(=C/c2ccc(C(F)(F)F)cc2)Sc2ccccc21 | 0.4 | 56.0*
COc1cccc(OCc2nc(C(=O)N3CCCC3)cs2)c1 | 2.8 | 0.1
COC(=O)c1ccccc1S(=O)(=O)N1CCCn2nc(-c3ccncc3)cc2C1 | 0.2 | 1.9
SMILES | Pf apPOL inh | mHTT CaM bind
O=C(Nc1nnc(-c2ccco2)o1)c1cnccn1 | -7.1 | -9.4
CC1C(=O)N(Cc2cn(Cc3ccco3)nn2)CCS(=O)(=O)N1Cc1ccc(-c2ccccc2)cc1 (configuration not stated) | -0.8 | 62.7*
O=C(c1cccc(Br)c1)N1CCC(n2c(-c3ccoc3)nc3cccnc32)C1 (configuration not stated) | -1.1 | 55.3*
COc1cc(C2CC(=O)Nc3n[nH]c(C)c32)ccc1OCc1cccc(C)c1 (configuration not stated) | -2.7 | 20.4
Cc1ccc(C(c2ccc(C)o2)c2ccc(C)o2)o1 | -1.6 | -6.1
O=C(NCCCO)/C(=C\c1ccc2c(c1)OCO2)NC(=O)c1ccc(Br)cc1 | -2.5 | -1.0
CCC(CC)NC(=O)c1ccc2[nH]c3c(c2c1)CN(C(C)=O)CC3 | 1.2 | -2.3
O=c1oc(-c2cc3c(s2)CCCC3)ns1 | x | 0.1
CS(=O)(=O)c1ccc(S(C)(=O)=O)s1 | x | -6.4
CC(=O)N1CCCc2cc(S(=O)(=O)NCc3ccc(OC(C)C)cc3)ccc21 | -2.6 | -0.6
N#C/C(=C\c1ccc(-c2ccc3c(c2)C(=O)NC3=O)o1)c1nc2ncc(Br)cc2[nH]1 | -4.9 | 73.0*
CN1c2cc(F)ccc2C(=O)NC12CCN(C(=O)NCc1ccccc1)CC2 | -7.6 | -8.5
Clc1cccc(CN2CCc3nc(N4CCN(c5ccccc5)CC4)ncc3C2)c1 | 1.7 | 24.6
Cc1occc1C(=O)N1CCN(c2ccccn2)CC1 | -10.2 | -4.3
Cc1c(Cc2ccc(Cl)cc2)c(NCCCn2ccnc2)n2c(nc3ccccc32)c1C#N | 0.7 | -5.0
Cc1ccc(NC(=O)c2cc(S(=O)(=O)NCCc3ccccc3)ccc2F)cc1Cl | 1.4 | 5.0
O=C(CCS(=O)(=O)c1ccc(Br)cc1)Nc1ncc(Br)s1 | -1.8 | -4.0
CC(=O)N(C)CC(=O)N1N=C(c2ccc(C)c(C)c2)CC1c1ccccc1 (configuration not stated) | -1.9 | 53.8*
CC(C)C1C(=O)N(Cc2cn(CCC3OCCCO3)nn2)CCS(=O)(=O)N1Cc1ccc(-c2ccccc2)cc1 (configuration not stated) | -15.3 | 55.7*
Cc1cccc(CN2CCCn3nc(C(=O)NCc4ccc(C)o4)cc3C2=O)c1 | 5.9 | 40.5
CC1CCN(C(=O)CN(c2cc(C(F)(F)F)ccc2Cl)S(=O)(=O)c2ccccc2)CC1 | -1.7 | -3.0
CCC(=O)N(c1ccccc1)C1CC(C)Nc2ccccc21 (configuration not stated) | -0.2 | 16.4
O=C1[C@H](Cc2ccccc2)NCCCC[C@H](c2ccc(Cl)cc2)N1Cc1ccc(Cl)cc1 | -6.2 | 11.2
CC1=NOC(=O)/C1=C/c1ccc(N2CCOCC2)cc1 | 5.1 | 16.0
C=C(C)COc1ccc2oc(C)c(C(=O)O)c2c1 | -2.3 | -21.2
SMILES | Pf apPOL inh | mHTT CaM bind
CCCCC(=O)NC(c1ccc2c(c1)OCO2)c1cc([N+](=O)[O-])c2cccnc2c1O (configuration not stated) | -5.9 | 98.7*
COc1ccc(N2CCC(CNS(=O)(=O)c3cccc(Cl)c3)C2)cc1 (configuration not stated) | 2.4 | 84.2*
CCNC(=O)c1cc2sc(C)cc2n1CC | -6.2 | -2.0
O=S1(=O)C=CCN1CCc1ccccc1 | -4.5 | 8.4
O=c1[nH]c2ccc(Cl)cc2c(-c2ccccc2)c1Sc1ncn[nH]1 | -3.6 | 5.3
CCC(=O)N1N=C(c2ccc(C)cc2)CC1c1cc2cc(OC)ccc2nc1Cl (configuration not stated) | 5.8 | -1.0
COc1ccc(CNCCC2(O)CC(C)N(C)CC2C)cc1 (configuration not stated) | -0.1 | 2.0
CC(C)NC(=O)c1cncc(-c2ccc(F)cc2F)c1 | 62.9* | 6.2
Cc1ccc(OCC(O)CNC(C)C)cc1 (configuration not stated) | 1.6 | -9.3
Cc1ccc(C(=O)N2CCc3cn(C)c4cccc(c34)C2)cc1C | -2.7 | 79.0*
Cc1ccc(NC(=O)c2cnc(-c3ccc(C)cc3)nc2-c2ccncc2)cc1 | -0.3 | -0.2
CCOc1ccccc1C=Nc1ccc(S(=O)(=O)N2CCOCC2)cc1 | -8.3 | -4.0
CCOC(=O)C(C#N)=CNc1nnc(SCC#N)s1 | 5.8 | x
Cc1ccc2nc(-c3ccccc3C)c(NC(=O)CC(C)C)n2c1 | -2.2 | 2.5
CC1=NN(c2ccc(C)c(C)c2)C(=O)/C1=C/c1ccc([N+](=O)[O-])cc1 | 3.1 | 53.0*
COCCNC(=O)c1cnn2c(C)c(Cc3cccc(Cl)c3)c(C)nc12 | -11.6 | 45.0
CN(CCO)CCCCOc1ccc2c(c1)C(=O)c1cc(OCCCCN(C)CCO)ccc1-2 | -1.0 | 60.0*
COc1cccc(-c2oncc2CN2CCN(c3ccccc3)CC2)c1 | -1.0 | 18.9

From PubChem BioAssay
